Unmarked numbers belong to inactive results. Results filed as inconclusive are left out. Where a call stands in place of a potency, no number is given. Activity calls are given as the source filed them. Unless noted, calls follow the shape of the dose curve; as a rule, active = well fitted curve in the direction sought with a large enough effect in the repeat runs; inconclusive = weak or mixed curves; inactive = no such curve, though single readings can be large; an effect the other way counts as inactive or inconclusive.
How the values were obtained:
[1] = qHTS assay to identify small molecule antagonists of the retinoic acid receptor (RAR) signaling pathway (AID 1159552; also: nearly all actives have a fitted effect of over 50% in size)
In short: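 Retinol signaling pathway inhibitors screened in C3RL4 RARE-luciferase reporter cells seeded overnight at 37 C, then compounds added with 1 uM (final) retinol as pathway substrate. After 6 hr at 37 C, luciferase luminescence read after 30 min at room temperature.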

[2] = qHTS assay to identify small molecule agonists of the retinoic acid receptor (RAR) signaling pathway (AID 1159553)
In short: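 C3RL4 cells carrying a RARE luciferase reporter were plated overnight at 37 C, then exposed to compounds in DMSO for 6 hr at 37 C and 5% CO2. Luminescence was read 30 min after luciferase reagent addition at room temperature.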

[3] = molecular target: Luciferin 4-monooxygenase (Photinus pyralis) (UniProt P08659); experiment: qHTS assay to identify small molecule inhibitors of firefly luciferase (AID 1224835); also: nearly all actives have a fitted effect of over 25% in size
In short: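 Biochemical qHTS: compounds run as interplate titrations against purified firefly enzyme, with D-luciferin and ATP each at its KM concentration. Light output recorded by CCD imaging.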

[4] = qHTS assay to identify small molecule agonists of the constitutive androstane receptor (CAR) signaling pathway - cell viability counter screen (AID 1224836); also: nearly all actives have a fitted effect of over 45% in size
In short: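 HepG2 cells stably carrying hCAR and a CYP2B6-2.2kb reporter; 15-concentration compounds plus PK11195 (final 0.75 uM), 23 hr at 37 C/5% CO2. Viability read by CellTiter-Fluor fluorescence.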

[5] = qHTS assay to identify small molecule antagonists of the constitutive androstane receptor (CAR) signaling pathway - cell viability counter screen (AID 1224837); also: nearly all actives have a fitted effect of over 45% in size
In short: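 HepG2 cells stably expressing hCAR and a CYP2B6-2.2kb reporter were plated and pre-incubated 4 hr at 37 C/5% CO2, then given compounds at 15 concentrations plus 50 nM CITCO (final). After 23 hr, viability was read by CellTiter-Fluor fluorescence.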

[6] = molecular target: Nuclear receptor subfamily 1 group I member 3 (Homo sapiens) (UniProt Q14994); experiment: qHTS assay to identify small molecule agonists of the constitutive androstane receptor (CAR) signaling pathway (AID 1224839);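 also: HepG2 cells stably carrying human CAR and a CYP2B6 luciferase reporter; nearly all actives have a fitted effect of over 15% in size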
In short: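 HepG2 cells stably co-transfected with hCAR and a CYP2B6-2.2kb luciferase reporter; compounds at 15 concentrations with 0.75 uM PK11195 present. After 24 hr at 37 C, luciferase read by ONE-Glo luminescence.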

[7] = qHTS assay to identify small molecule antagonists of the estrogen related receptor signaling pathway with the pleiotropic PPARgamma coactivator (PGC) from Tox21 10K library - cell viability counter screen (AID 1224840; active = well fitted cell-killing curve with a large enough effect in the repeat runs, not every such curve was filed as active; also: nearly all actives have a fitted effect of over 40% in size)
In short: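 PGC/ERR cells were seeded at 2,000 cells/well and left 6 hours at 37 C/5% CO2 before pin-tool addition of compounds in DMSO. After 17.5 hours at 37 C, CellTiter-Fluor was added and fluorescence read 30 minutes later.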

[8] = qHTS assay to identify small molecule antagonists of the estrogen related receptor signaling pathway with the pleiotropic PPARgamma coactivator (PGC) from Tox21 10K library (AID 1224841; call rule not given here; also: actives are mostly falling curves and most rising ones were filed inactive; nearly all actives have a fitted effect of over 50% in size)
In short: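 PGC/ERR reporter cells were seeded at 2,000 cells/well and held 6 hours at 37 C/5% CO2 before pin-tool addition of compounds in DMSO. After 18 hours at 37 C, One-Glo was added and luminescence read after 30 minutes at room temperature.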

[9] = qHTS assay to identify small molecule agonists of the estrogen related receptor signaling pathway with the pleiotropic PPARgamma coactivator (PGC) from Tox21 10K library (AID 1224842); also: nearly all actives have a fitted effect of over 15% in size
In short: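 PGC/ERR reporter cell line, 2,000 cells per well, incubated 6 h at 37 C before 23 nL compound in DMSO was added. After 18 h at 37 C, One-Glo luminescence read following 30 min at room temperature.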

[10] = qHTS assay to identify small molecule agonists of the hypoxia (HIF-1) signaling pathway - cell viability counter screen (AID 1224844; calls by dose curve; also: nearly all actives have a fitted effect of over 50% in size)
In short: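 HRE-bla ME-180 cells in medium with 0.5% dialyzed FBS were preincubated 5 hrs at 37C, exposed to compounds for 17 hrs, then viability was read as CellTiter-Glo luminescence after 30 min at room temperature, in the reporter wells.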

[11] = qHTS assay to identify small molecule agonists of the hypoxia (HIF-1) signaling pathway (AID 1224846; active = well fitted activation curve with a large enough effect in the signal ratio in the repeat runs, not every such curve was filed as active; the % refers to the signal ratio)
In short: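 HRE-bla ME-180 cells (beta-lactamase reporter under hypoxia response element) were plated at 2,000 cells/well in medium with 0.5% dialyzed FBS, rested 5 hrs, then given compounds in DMSO for 17 hrs at 37C, 5% CO2. Reporter induction was read with CCF4-AM FRET substrate.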

[12] = qHTS assay to identify small molecule agonists of H2AX - cell viability counter screen (AID 1224847; calls by dose curve; also: top concentration of the series differs between compounds; nearly all actives have a fitted effect of over 30% in size)
In short: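 CHO-K1 cells plated overnight at 37C, then exposed 3 h at 37C to compounds at 15 concentrations (0.76% DMSO final). Viability by CellTiter-Glo luminescence after 30 min at room temperature.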

[13] = qHTS assay to identify small molecule agonists of the estrogen related receptor (ERR) signaling pathway from Tox21 library (AID 1224849; calls by dose curve; also: nearly all actives have a fitted effect of over 15% in size); conditions: ERR reporter cell line, ONE-Glo luciferase, 18 h; at 92.4 µM (top of the series) unless noted
In short: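 ERR reporter cell line (NTP) seeded, rested 6 h at 37 C/5% CO2, then pinned with Tox21 compounds in DMSO. After 18 h at 37 C, ONE-Glo luciferase luminescence was read following 30 min at room temperature.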

[14] = qHTS RealTime-Glo MT Cell Viability Assay in HepG2 cells - 24 hour (AID 1224867); also: nearly all actives have a fitted effect of over 50% in size
In short: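 Viability was tracked continuously by NanoLuc luminescence from prosubstrate reduced by living HepG2 cells, at successive time points over 40 h of compound exposure. Cells with reagent were preincubated 5 h at 37 °C before compound addition.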

[15] = qHTS assay to identify small molecule antagonists of the estrogen related receptor (ERR) signaling pathway from Tox21 library - cell viability counter screen (AID 1224834); also: nearly all actives have a fitted effect of over 30% in size
In short: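 ERR reporter cells were plated 6 h before compound addition, then exposed to test compounds in DMSO for 17.5 h at 37 C. Viability was read as CellTiter-Fluor fluorescence after a 30-minute incubation at 37 C.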

[16] = molecular target: Nuclear receptor subfamily 1 group I member 3 (Homo sapiens) (UniProt Q14994); experiment: qHTS assay to identify small molecule antagonists of the constitutive androstane receptor (CAR) signaling pathway (AID 1224838); also: nearly all actives have a fitted effect of over 40% in size
In short: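 HepG2 cells stably co-transfected with hCAR and a CYP2B6-2.2kb luciferase reporter were seeded 4 h before compound addition at 15 concentrations. Cells were stimulated with 50 nM CITCO (final) for 24 h at 37 C; luciferase luminescence was then read.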

[17] = molecular target: Thyrotropin receptor (Homo sapiens) (UniProt P16473); experiment: qHTS assay to identify small molecule agonists of the thyroid stimulating hormone receptor (TSHR) signaling pathway (AID 1224843; calls by dose curve; also: nearly all actives have a fitted effect of over 45% in size; also: potency is read from the fitted curve at half-maximal effect)
In short: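 TSHR-HEK293 cells in agonist mode, 30 min room-temperature step, then cAMP measured by competitive HTRF (cAMP-d2 with anti-cAMP cryptate) after 1 h at room temperature. Tested at 15 concentrations in triplicate.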

[18] = qHTS assay to identify small molecule agonists of H2AX (AID 1224845; active = well fitted activation curve with a large enough effect in the signal ratio in the repeat runs, not every such curve was filed as active; the % refers to the signal ratio)
In short: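 Wild-type CHO-K1 cells, plated overnight, exposed 3hr at 37C to 15 concentrations (0.76% DMSO final). Lysed, then HTRF anti-pH2AX (S139) cryptate and anti-H2AX-d2 antibodies, 24 hr room temperature; 665/620 nm emission read.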

[19] = qHTS assay to identify small molecule antagonists of the estrogen related receptor (ERR) signaling pathway from Tox21 library (AID 1224848); also: nearly all actives have a fitted effect of over 50% in size
In short: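 ERR reporter cell line (from NTP) seeded 2,000 cells/well, rested 6 h at 37 C/5% CO2, then pin-dosed with compounds in DMSO. After 18 h at 37 C, ONE-Glo added; luminescence read after 30 min at room temperature.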

Chain of Nuclear receptor subfamily 1 group I member 3 (Homo sapiens) (Q14994 whole entry, looked up): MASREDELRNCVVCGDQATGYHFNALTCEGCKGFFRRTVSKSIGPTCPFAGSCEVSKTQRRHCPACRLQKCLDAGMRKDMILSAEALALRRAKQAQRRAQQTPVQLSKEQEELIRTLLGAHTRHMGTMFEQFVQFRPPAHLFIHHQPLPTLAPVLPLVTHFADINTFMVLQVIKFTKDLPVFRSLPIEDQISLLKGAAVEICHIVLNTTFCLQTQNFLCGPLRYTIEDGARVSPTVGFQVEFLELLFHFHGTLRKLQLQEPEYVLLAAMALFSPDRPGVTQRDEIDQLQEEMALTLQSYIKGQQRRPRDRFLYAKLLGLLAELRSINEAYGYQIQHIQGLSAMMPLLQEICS
Chain of Thyrotropin receptor (Homo sapiens) (P16473 whole entry, looked up): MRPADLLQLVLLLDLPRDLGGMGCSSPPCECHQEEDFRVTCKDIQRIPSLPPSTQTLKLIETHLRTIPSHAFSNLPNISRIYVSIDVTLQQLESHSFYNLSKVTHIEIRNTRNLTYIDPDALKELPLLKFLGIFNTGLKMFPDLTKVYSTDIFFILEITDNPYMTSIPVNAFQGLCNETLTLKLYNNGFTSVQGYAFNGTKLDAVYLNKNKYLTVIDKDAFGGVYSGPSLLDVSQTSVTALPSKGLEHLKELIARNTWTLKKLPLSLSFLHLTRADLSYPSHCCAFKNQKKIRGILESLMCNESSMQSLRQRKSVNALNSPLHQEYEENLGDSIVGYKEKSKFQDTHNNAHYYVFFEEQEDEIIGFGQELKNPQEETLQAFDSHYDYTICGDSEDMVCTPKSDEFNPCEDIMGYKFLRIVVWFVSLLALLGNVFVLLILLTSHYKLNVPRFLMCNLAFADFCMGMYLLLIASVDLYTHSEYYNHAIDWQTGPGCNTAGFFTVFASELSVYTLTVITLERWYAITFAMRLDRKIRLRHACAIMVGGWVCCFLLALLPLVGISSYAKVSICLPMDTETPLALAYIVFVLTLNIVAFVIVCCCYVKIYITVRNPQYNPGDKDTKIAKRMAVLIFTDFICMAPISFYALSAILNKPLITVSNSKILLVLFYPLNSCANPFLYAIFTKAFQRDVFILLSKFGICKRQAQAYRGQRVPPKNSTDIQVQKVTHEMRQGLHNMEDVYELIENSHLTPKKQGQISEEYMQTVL
Chain of Luciferin 4-monooxygenase (Photinus pyralis) (P08659 whole entry, looked up): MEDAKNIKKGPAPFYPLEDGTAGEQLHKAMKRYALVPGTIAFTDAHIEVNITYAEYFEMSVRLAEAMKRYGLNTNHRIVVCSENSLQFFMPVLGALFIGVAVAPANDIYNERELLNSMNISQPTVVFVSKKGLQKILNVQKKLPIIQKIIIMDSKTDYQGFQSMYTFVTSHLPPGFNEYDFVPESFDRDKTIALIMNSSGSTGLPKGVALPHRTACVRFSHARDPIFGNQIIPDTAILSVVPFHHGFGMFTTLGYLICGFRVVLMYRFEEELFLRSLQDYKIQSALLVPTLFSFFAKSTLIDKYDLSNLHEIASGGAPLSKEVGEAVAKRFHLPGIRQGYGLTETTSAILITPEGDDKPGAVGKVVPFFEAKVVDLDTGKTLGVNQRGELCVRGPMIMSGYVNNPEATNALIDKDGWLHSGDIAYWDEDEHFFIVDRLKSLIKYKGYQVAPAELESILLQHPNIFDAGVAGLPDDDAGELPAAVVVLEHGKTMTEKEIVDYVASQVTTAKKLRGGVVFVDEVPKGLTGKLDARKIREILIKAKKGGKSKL

Row | SMILES | outcome [1] | Potency [2] | Potency [3] | outcome [4] | outcome [5] | Potency [6] | outcome [7] | Potency [8] | Potency [9] | outcome [10] | outcome [11] | outcome [12] | activity change, positive = activation [13] | outcome [14] | outcome [15] | outcome [16] | Potency [17] | outcome [18] | outcome [19]
1 | Nc1cc(S(=O)(=O)O)ccc1O | inactive | inactive | inactive | inactive | inactive | inactive | inactive | inactive | inactive | inactive | inactive | inactive | 6.11% | inactive | – | – | – | – | –
2 | COC(=O)c1cc(Cl)c(NC(C)=O)cc1OC | inactive | inactive | inactive | inactive | inactive | inactive | inactive | – | – | inactive | inactive | inactive | – | inactive | inactive | inactive | inactive | inactive | –
3 | OCCC(F)(F)C(F)(F)C(F)(F)C(F)(F)C(F)(F)C(F)(F)F | inactive | inactive | inactive | inactive | inactive | inactive | inactive | – | – | inactive | inactive | inactive | – | inactive | inactive | – | inactive | inactive | –
4 | CNC(=O)c1c(I)c(NC(C)=O)c(I)c(C(=O)O)c1I | inactive | inactive | inactive | inactive | inactive | – | inactive | inactive | inactive | inactive | inactive | inactive | 2.26% [at 42.5 µM] | inactive | inactive | – | – | inactive | inactive
5 | C=CCON/C(CCC)=C1\C(=O)CC(C)(C)C(C(=O)OC)=C1O | inactive | inactive | inactive | inactive | – | inactive | inactive | – | – | inactive | inactive | – | – | inactive | – | inactive | inactive | inactive | –
6 | CCOCCOCCOC(C)=O | inactive | inactive | inactive | inactive | inactive | inactive | inactive | – | – | inactive | – | inactive | – | inactive | inactive | inactive | inactive | inactive | –
7 | CC(C)=CCC/C(C)=C\C#N | inactive | inactive | inactive | inactive | – | inactive | inactive | – | – | inactive | inactive | inactive | – | inactive | inactive | inactive | inactive | inactive | –
8 | CC(C)(C)C(=O)CC(=O)C(C)(C)C | inactive | inactive | inactive | inactive | inactive | – | inactive | – | inactive | inactive | inactive | inactive | 3.23% | inactive | inactive | – | inactive | inactive | inactive
9 | CC(=O)/C=C/C=C1/C2CCC(C2)C1(C)C (stereo not drawn) | inactive | inactive | inactive | inactive | inactive | – | inactive | – | – | inactive | inactive | inactive | – | inactive | inactive | – | 18.8 µM (active) | inactive | –
10 | CC(O)C(CO)C(C)O (stereo not drawn) | inactive | – | inactive | inactive | – | – | inactive | – | – | inactive | inactive | inactive | – | inactive | – | – | inactive | inactive | –
11 | N#CC1(N)CCCCC1 | inactive | inactive | inactive | inactive | inactive | inactive | inactive | – | – | inactive | inactive | inactive | – | inactive | inactive | inactive | inactive | inactive | –
